Test results taken from the supplement of paper PMC6555819.

What was measured:
Assay in all cases: PBM binding z-score (relative to random genomic background probes); higher = stronger binding; sequences stand for … in GC…GCGATTGACAGCGTAGAATGAAGG
[1] = tested on: FXR:RXRa (NR concentration 270 nM, RXRa partner concentration 90 nM)
Procedure, shortened: (§1)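 Antibodies against each partner of ligand-free nuclear receptor dimers (one per run) detected binding on custom Agilent 4×180K protein-binding microarrays after 1 h incubation. The double-stranded probes had 34-nt variable regions carrying direct-repeat seeds, single-nucleotide variants, half-site ablations and random human genomic background sequences. Binding z-scores, from regression-normalized fluorescence, use the random background probes as reference.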

[2] = tested on: LXRa:RXRa (NR concentration 270 nM, RXRa partner concentration 90 nM)
Procedure, shortened: as §1

[3] = tested on: LXRa homodimer (NR concentration 270 nM)
Procedure, shortened: as §1

[4] = tested on: LXRb:RXRa (NR concentration 270 nM, RXRa partner concentration 90 nM)
Procedure, shortened: as §1

[5] = tested on: LXRb homodimer (NR concentration 270 nM)
Procedure, shortened: as §1

[6] = tested on: PPARa:RXRa (NR concentration 270 nM, RXRa partner concentration 90 nM)
Procedure, shortened: as §1

[7] = tested on: PPARg:RXRa (NR concentration 180 nM, RXRa partner concentration 90 nM)
Procedure, shortened: as §1

[8] = tested on: PPARg:RXRa 270nM:90nM, anti-RXR (NR concentration 270 nM, RXRa partner concentration 90 nM)
Procedure, shortened: as §1

[9] = tested on: PPARg:RXRa 30nM:10nM, anti-RXR (NR concentration 30 nM, RXRa partner concentration 10 nM)
Procedure, shortened: as §1

[10] = tested on: PPARg:RXRa 90nM:30nM, anti-RXR (NR concentration 90 nM, RXRa partner concentration 30 nM)
Procedure, shortened: as §1

Row | Sequence | PBM binding z-score [1] | PBM binding z-score [2] | PBM binding z-score [3] | PBM binding z-score [4] | PBM binding z-score [5] | PBM binding z-score [6] | PBM binding z-score [7] | PBM binding z-score [8] | PBM binding z-score [9] | PBM binding z-score [10]
1 | ATATGTAGGTTAGCTGGGGTCGTTCAGACTAGGC | 1.41 | 3.09 | 0.399 | 2.71 | 0.5 | 3.82 | 3.96 | 3.57 | 1.33 | 2.73
2 | ACTCGGAGGACAAAGGTCGGAGCTACGCCAGTGA | 0.927 | 1.18 | -0.439 | 0.689 | -0.291 | 2.9 | 4.62 | 5.7 | 3.54 | 5.62
3 | CCAGACAGGTGAGAAGGTAACTCGGCCTCGATTA | -0.0113 | 0.14 | -0.0117 | -0.138 | -0.518 | 0.585 | 0.364 | 0.533 | -0.307 | 0.171
4 | CCTACTGGGCAATCAGGTCATTGATATCAACGTT | 0.891 | 1 | 0.766 | 1.27 | -0.496 | 2.26 | 1.34 | 2.44 | 0.371 | 1.25
5 | ATATGTAGGTTAGTTGGGGTCATTCAGACTAGGC | 5 | 6.61 | 5.82 | 5.76 | 1.94 | 5.47 | 5.44 | 5.32 | 2.72 | 4.54
6 | CGAACTAGGTCATCCAGGACAGTGATTACATTGA | 4.19 | 2.8 | 0.631 | 2.2 | -0.108 | 4.62 | 7.63 | 6.33 | 3.95 | 5.79
7 | CATAGCAGGCCAGGGTCACTCAAGCATTTCGCTT | 2.42 | 1.71 | -0.165 | 2.2 | 0.0433 | 3.42 | 1.88 | 2.27 | 0.29 | 1.54
8 | CAAACTAGGTCACCGGAAGGTCTAAGTCCGCATG | 3.99 | 3.38 | 0.494 | 2.73 | 0.609 | 5.3 | 8.5 | 7.22 | 4.98 | 6.82
9 | CAAACTAGGTCAAAGGTCACAGTCGAGCCAACCA | 8.05 | 6.81 | 4.49 | 7.06 | 2.03 | 7.83 | 13.8 | 11.1 | 13.2 | 13.2
10 | GCGACTGGGTCAAAGCAGGTTACCATAAGGTTGG | 3.12 | 3.67 | -0.265 | 2.21 | -0.807 | 4.27 | 4.75 | 4.75 | 2.08 | 3.49
11 | ATATGTAGATTAGCTGGGGTCATTCAGACTAGGC | 3.43 | 3.51 | 1.55 | 4.27 | 1.51 | 4.33 | 1.45 | 2.53 | 0.88 | 1.9
12 | CGAACGAGGTCAAGGACAGTGAATCTCCGCACGC | 7.55 | 5.54 | 0.753 | 4.4 | 0.542 | 5.95 | 7.29 | 6.61 | 3.39 | 5.65
13 | CAAACTAGGTCTCAGAGGTCAAAGTCCGTGCGTA | 4.78 | 5.2 | 5.13 | 4.97 | 1.8 | 5.18 | 4.67 | 5.17 | 2.69 | 4.41
14 | GCTTACGGGTCAAGGGTTATAGCATGAATAGAAT | 7 | 4.33 | -0.0628 | 4.68 | 0.59 | 6.34 | 9.43 | 7.41 | 6.16 | 8.05
15 | ATATGTAGGTTATCGGGCCATTCAGTTTGCGCAT | 0.607 | 1.03 | 0.565 | 0.95 | 0.458 | 3.22 | 5.22 | 4.45 | 1.98 | 3.76
16 | AGAACGATGGCAATGAGTTGATAGCACGGGTGGC | -0.517 | -0.814 | -0.366 | -1.05 | -0.645 | -0.643 | 0.654 | -0.25 | -0.674 | -0.599
17 | CGTCCAAGGTCAGCATGTCAGTGAAAGCGACGTG | 5.06 | 3.16 | -0.309 | 2.27 | -0.251 | 4.07 | 2.43 | 3.09 | 0.443 | 1.45
18 | ATCGAAAGGTCGAAGGTGAGTAGACCCACCCGAA | 4.66 | 3.33 | -0.000535 | 2.34 | 0.52 | 4.56 | 4.92 | 4.7 | 1.93 | 4.2
19 | GTACCAAGGTGAATAGGTCGTAGATGAGTAGGCG | 0.946 | 0.897 | -0.305 | 0.416 | -0.297 | 2.39 | 1.82 | 2.02 | 0.602 | 1.25
20 | GCTAGTTGGTCAGTAGAAGGTCACACACCGGTCG | 1.88 | 2.35 | 2.32 | 2.24 | 0.231 | 2.69 | 1.13 | 2.23 | 0.306 | 1.54
21 | TATACAGGGTCAAATGCCAGAGTACGAATGTCGA | 7.66 | 6.63 | 3.82 | 5.33 | 3.42 | 6.33 | 7.57 | 6.6 | 3.95 | 5.73
22 | TTACCAAGCTGAAAGGTCGTTGATGCACGCCTTG | 0.616 | 0.94 | -0.316 | 1.04 | -1.11 | 2.08 | 1.29 | 3.29 | 1.06 | 2.53
23 | TCTCGGAAGACACGAAAGGTCAGAGCTCGACATC | 2.36 | 3.38 | 1.85 | 3.1 | 0.242 | 3.61 | 0.772 | 2.46 | 3.29 | 2.35
24 | ACAGACAGGTGATGAAGGTAACACAGGCTATCAT | 0.124 | 0.0165 | -0.085 | 0.319 | -0.129 | 0.346 | 1.05 | 0.295 | 0.205 | 0.465
